Reference: PubChem BioAssay
Active and inactive are the calls of the source. Unless noted, the rule behind the calls is not given here.

Legend:
[1] = compounds binding Alexa647 anti-His antibody – biochemical, small-molecule microarray, 635 nm fluorescence, artefact control for SMM control protein annotation, primary screen (AID 1128); conditions: higher = more signal;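 note: score merges feature fluorescence with signal-to-noise for each printed compound spot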
[2] = tested on: Human papillomavirus type 1a E7 protein (residues 1-88); experiment: HPV1a E7 small-molecule binders, primary screen, biochemical, small-molecule microarray, residues 1-88, 635 nm (AID 1129); conditions: small-molecule microarray binding, fluorescence 635 nm; higher = more signal
[3] = target: Focal adhesion kinase 1 (Homo sapiens) (UniProt Q05397); experiment: PTK2 protein binding on printed compound slides – biochemical, small-molecule microarray, 635/667 nm fluorescence, BSA, DTT, primary screen (AID 1130); conditions: 635 nm fluorescence, higher = more signal;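 note: composite of spot emission at 667 nm and signal to noise over triplicate slides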
[4] = tested on: Fibrinogen (Alexa647-labelled); experiment: Alexa647-fibrinogen binding to printed small molecules – biochemical, small-molecule microarray, 635/667 nm fluorescence, artefact control for SMM control-protein annotation, profiling panel (AID 1131); conditions: fibrinogen-A647 binding fluorescence, higher = more signal;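 note: z-score merges 667 nm fluorescence with per-spot signal-to-noise over triplicate slides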
[5] = target: Follistatin (Homo sapiens) (UniProt P19883); experiment: FST protein binding to printed compounds – biochemical, small-molecule microarray, 635/667 nm fluorescence, primary screen (AID 1132); conditions: 635 nm fluorescence, higher = more signal
[6] = target: Fibroblast growth factor 2 (Homo sapiens) (UniProt P09038); experiment: basic fibroblast growth factor binding to printed compounds – biochemical, small-molecule microarray, 635/667 nm fluorescence, primary screen (AID 1133); conditions: FGF2, fluorescence 635/667, higher = more signal
[7] = JC-1 mitochondrial potential readout, lung cancer cells – cell-based, A549, JC-1 fluorescence, basal, 24 h, 100 nL, profiling panel (AID 1138); conditions: higher = more signal;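 note: A549 lung adenocarcinoma cells under basal conditions with no added stimulus; test concentration not given here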
[8] = tested on: Lefty1; experiment: Lefty1 protein binding to printed compounds – biochemical, small-molecule microarray, 635/667 nm fluorescence, primary screen (AID 1139); conditions: fluorescence 635/667, higher = more signal
[9] = tested on: wheat germ agglutinin (Triticum aestivum), Alexa647-labelled; experiment: Alexa647-WGA lectin binding to printed small molecules – biochemical, small-molecule microarray, 635/667 nm fluorescence, artefact control for SMM control-protein annotation, profiling panel (AID 1140); conditions: WGA-A647 binding, 635 nm fluorescence, higher = more signal;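 note: score merges 667 nm feature emission with signal to noise over triplicate slides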
[10] = target: Luciferin 4-monooxygenase (Photinus pyralis) (UniProt P08659); experiment: inhibition of purified Photinus pyralis luciferase – biochemical, luminescence, purified enzyme, 2006 set, primary screen (AID 1141); conditions: purified firefly luciferase, SteadyGlo luminescence, 30 min; higher = more signal, called active from +8 up or from −8 down;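 note: cell-free assay with purified firefly luciferase at 100 ng per well in PBS; test concentration not given here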
[11] = tested on: Wnt5a (protein binding on small-molecule microarray); experiment: small molecules binding Wnt5a protein – biophysical, small-molecule microarray, 635/667 nm fluorescence, primary screen (AID 1142); conditions: 635 nm fluorescence, higher = more signal;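 note: fluorescence read at 667 nm with signal to noise per printed feature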
[12] = ATP-based viability of Huh7 replicon cells – cell-based, CellTiter-Glo luminescence, basal, 48 h, cytotoxicity control for HCV replication inhibitor project, primary screen (AID 1143); conditions: higher = more signal, called active from +8 up or from −8 down;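 note: Huh7 hepatoma cells carrying a hepatitis C replication reporter with no stimulus; test concentration not given here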
[13] = Pseudomonas biofilm growth suppression – PAO1 strain, BacTiter-Glo luminescence, LB-PBS, primary screen (AID 1144); conditions: P. aeruginosa PAO1 biofilm, 12 h, higher = more signal
[14] = basal CRE-LacZ reporter activity in PC12 – cell-based, unstimulated, primary screen (AID 1145); conditions: no forskolin, luminescence, 4.5 h, higher = more signal, called active from +8 up or from −8 down
[15] = forskolin-driven CRE-LacZ activity in PC12 – cell-based, CRE-LacZ reporter, forskolin-stimulated, primary screen (AID 1146); conditions: luminescence, 4.5 h, higher = more signal, called active from +8 up or from −8 down;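 note: PC12 cells with 6xCRE LacZ reporter stimulated by forskolin 10 µM; beta-galactosidase reporter signal reflecting CREB driven transcription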
[16] = target: Streptavidin (Streptomyces avidinii) (UniProt P22629); experiment: compounds binding control protein streptavidin – biophysical, small-molecule microarray, 635/667 nm fluorescence, artefact control for SMM compound annotation, primary screen (AID 1147); conditions: higher = more signal;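 note: signal reflects streptavidin binding to arrayed compounds as a control protein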
[17] = probe aInhba binding on compound microarray – biochemical, small-molecule microarray, 635/667 nm fluorescence, primary screen (AID 1148); conditions: higher = more signal;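 note: score merges 667nm spot fluorescence with signal-to-noise for antibody binding to printed compounds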
[18] = target: Torsin-1A (Homo sapiens) (UniProt O14656); experiment: TOR1A wild-type binding on microarray – cell lysate, small-molecule microarray, lysate, 635/667 nm, primary screen (AID 1149); conditions: COS7 hTOR1A-WT lysate, 635 nm fluorescence, higher = more signal
[19] = target: Torsin-1A (Homo sapiens) (UniProt O14656); experiment: torsin A mutant lysate binding on microarrays – cell lysate, small-molecule microarray, COS7 lysate, 635/667 nm fluorescence, primary screen (AID 1150); conditions: COS7 hTOR1A mutant lysate, 635 nm fluorescence, higher = more signal;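 note: score pools 667 nm emission and signal to noise measuring lysate protein binding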
[20] = tested on: Sonic hedgehog protein (Shh); experiment: Sonic hedgehog microarray binding compounds – biochemical, small-molecule microarray, 635/667 nm fluorescence, primary screen (AID 1151); conditions: 635 nm fluorescence, higher = more signal;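 note: Shh protein binding to compounds spotted on small-molecule microarray slides; score combines spot fluorescence intensity with signal-to-noise across triplicate slides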

Sequence of Luciferin 4-monooxygenase (Photinus pyralis) (P08659 whole entry, looked up): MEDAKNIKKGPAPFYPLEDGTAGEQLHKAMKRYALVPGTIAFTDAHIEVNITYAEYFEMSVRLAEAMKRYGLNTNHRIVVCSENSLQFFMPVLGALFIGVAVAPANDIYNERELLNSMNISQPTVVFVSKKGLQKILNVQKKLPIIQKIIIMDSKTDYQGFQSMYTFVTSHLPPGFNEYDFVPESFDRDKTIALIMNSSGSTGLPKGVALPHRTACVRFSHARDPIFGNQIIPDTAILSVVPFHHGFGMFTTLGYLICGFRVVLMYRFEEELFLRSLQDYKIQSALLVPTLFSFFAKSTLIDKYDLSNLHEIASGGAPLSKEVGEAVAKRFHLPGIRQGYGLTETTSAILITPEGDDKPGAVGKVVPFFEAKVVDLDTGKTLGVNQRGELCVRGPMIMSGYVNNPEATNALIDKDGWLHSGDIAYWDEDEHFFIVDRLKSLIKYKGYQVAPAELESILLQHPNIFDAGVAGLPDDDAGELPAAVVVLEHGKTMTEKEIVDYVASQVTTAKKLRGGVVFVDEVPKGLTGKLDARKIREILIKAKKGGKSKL
Sequence of Follistatin (Homo sapiens) (P19883 whole entry, looked up): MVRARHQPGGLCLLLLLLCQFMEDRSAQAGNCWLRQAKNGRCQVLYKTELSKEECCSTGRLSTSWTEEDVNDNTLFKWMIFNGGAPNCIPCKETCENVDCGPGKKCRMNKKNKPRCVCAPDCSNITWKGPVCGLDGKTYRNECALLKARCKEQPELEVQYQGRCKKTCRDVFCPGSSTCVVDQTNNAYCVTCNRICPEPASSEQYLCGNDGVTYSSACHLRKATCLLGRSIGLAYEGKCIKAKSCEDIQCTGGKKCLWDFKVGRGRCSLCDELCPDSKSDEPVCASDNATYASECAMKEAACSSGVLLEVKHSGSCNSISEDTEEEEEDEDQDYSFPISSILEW
Sequence of Streptavidin (Streptomyces avidinii) (P22629 whole entry, looked up): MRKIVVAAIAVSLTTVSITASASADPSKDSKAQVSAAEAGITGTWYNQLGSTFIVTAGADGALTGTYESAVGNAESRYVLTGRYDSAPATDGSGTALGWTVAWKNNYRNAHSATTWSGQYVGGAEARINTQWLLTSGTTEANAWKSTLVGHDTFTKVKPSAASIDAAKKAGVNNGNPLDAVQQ
Sequence of Fibroblast growth factor 2 (Homo sapiens) (P09038 whole entry, looked up): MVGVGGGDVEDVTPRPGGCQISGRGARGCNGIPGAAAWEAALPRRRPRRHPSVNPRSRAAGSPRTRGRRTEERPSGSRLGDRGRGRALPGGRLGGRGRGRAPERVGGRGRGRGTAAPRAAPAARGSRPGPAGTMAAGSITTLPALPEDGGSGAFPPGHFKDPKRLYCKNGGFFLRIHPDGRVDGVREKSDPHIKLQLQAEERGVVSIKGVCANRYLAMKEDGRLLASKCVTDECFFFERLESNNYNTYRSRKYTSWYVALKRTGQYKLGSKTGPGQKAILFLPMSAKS
Sequence of Focal adhesion kinase 1 (Homo sapiens) (Q05397 whole entry, looked up): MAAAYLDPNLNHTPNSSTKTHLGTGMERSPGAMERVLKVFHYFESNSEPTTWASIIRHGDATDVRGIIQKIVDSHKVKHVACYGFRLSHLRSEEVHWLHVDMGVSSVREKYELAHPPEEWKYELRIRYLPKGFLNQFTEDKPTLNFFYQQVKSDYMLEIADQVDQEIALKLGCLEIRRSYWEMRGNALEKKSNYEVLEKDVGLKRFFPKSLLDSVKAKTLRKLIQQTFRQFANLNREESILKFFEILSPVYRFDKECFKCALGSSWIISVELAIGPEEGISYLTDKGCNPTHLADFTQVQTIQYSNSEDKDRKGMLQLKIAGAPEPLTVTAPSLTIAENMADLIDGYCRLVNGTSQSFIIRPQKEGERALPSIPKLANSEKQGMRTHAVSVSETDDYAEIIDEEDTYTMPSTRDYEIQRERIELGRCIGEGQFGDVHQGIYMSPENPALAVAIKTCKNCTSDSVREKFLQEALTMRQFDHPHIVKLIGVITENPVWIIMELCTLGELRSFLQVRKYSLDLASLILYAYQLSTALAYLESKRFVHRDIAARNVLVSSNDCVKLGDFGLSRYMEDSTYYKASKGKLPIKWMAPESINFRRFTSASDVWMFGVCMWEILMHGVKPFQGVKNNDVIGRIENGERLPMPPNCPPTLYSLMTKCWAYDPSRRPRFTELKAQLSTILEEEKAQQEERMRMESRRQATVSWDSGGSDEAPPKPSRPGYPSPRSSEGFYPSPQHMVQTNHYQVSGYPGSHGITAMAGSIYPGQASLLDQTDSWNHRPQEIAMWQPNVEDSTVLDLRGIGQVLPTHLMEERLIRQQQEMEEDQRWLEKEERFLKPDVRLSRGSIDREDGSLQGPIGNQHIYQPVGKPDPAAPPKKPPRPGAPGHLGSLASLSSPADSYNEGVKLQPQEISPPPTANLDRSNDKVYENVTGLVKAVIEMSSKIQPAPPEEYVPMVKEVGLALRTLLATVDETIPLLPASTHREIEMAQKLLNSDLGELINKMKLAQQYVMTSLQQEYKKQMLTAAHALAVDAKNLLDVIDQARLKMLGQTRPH
Sequence of Torsin-1A (Homo sapiens) (O14656 whole entry, looked up): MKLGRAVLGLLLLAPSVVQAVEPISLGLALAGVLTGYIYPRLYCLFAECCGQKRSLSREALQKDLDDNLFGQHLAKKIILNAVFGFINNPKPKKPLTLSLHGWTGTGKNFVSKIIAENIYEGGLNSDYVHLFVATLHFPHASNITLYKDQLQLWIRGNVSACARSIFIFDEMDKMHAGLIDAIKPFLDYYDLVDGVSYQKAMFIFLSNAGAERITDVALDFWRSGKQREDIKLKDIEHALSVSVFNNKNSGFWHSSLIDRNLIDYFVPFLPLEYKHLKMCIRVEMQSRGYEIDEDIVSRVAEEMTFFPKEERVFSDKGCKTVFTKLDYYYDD

| Structure (SMILES) | composite z-score [1] | composite z-score [2] | composite z-score [3] | composite z-score [4] | composite z-score [5] | composite z-score [6] | z-score [7] | composite z-score [8] | composite z-score [9] | z-score [10] | composite z-score [11] | z-score [12] | z-score [13] | z-score [14] | z-score [15] | composite z-score [16] | composite z-score [17] | composite z-score [18] | composite z-score [19] | composite z-score [20] |
| --- | --- | --- | --- | --- | --- | --- | --- | --- | --- | --- | --- | --- | --- | --- | --- | --- | --- | --- | --- | --- |
| C=CCNC(=O)[C@H]1[C@@H]2C(=O)O[C@@H](c3ccccc3)[C@@H](c3ccccc3)N2[C@@H](c2ccccc2OCCO)[C@]12C(=O)Nc1ccc(C#CCCO)cc12 | 1.12 | -0.231 | 0.191 | -0.205 | 0.0804 | 2.05 | 0.582 | -0.376 | -0.0387 | -0.412 (inactive) | 0.805 | -3.21 (inactive) | 0.481 (inactive) | -0.141 (inactive) | 4.71 (inactive) | -0.378 | -0.0944 | -0.897 | -0.202 | -0.322 |
| COC(=O)[C@@]1(Cc2ccccc2)[C@H]2c3cc(C(=O)N(C)C)n(Cc4ccsc4Br)c3C[C@H]2CN1C(=O)c1ccccc1 | 1.18 | 1.24 | 0.483 | 0.834 | 0.797 | -0.535 | 1.04 | -0.143 | 0.948 | 0.78 (inactive) | 0.211 | -3.35 (inactive) | -0.166 (inactive) | 0.58 (inactive) | 0.751 (inactive) | 1.09 | 0.0737 | 0.856 | 0.508 | -1.21 |
| C=C(CCCC)/C(=C/C[C@H](OC(C)=O)c1ccccc1OCCO)c1cc(C(=O)OC)ccc1OC | -0.33 | 0.0376 | -0.0155 | -0.438 | 0.0341 | -0.196 | 1.39 | 0.0742 | -0.4 | -0.687 (inactive) | 0.0205 | -3.83 (inactive) | 0.437 (inactive) | 13.3 (active) | -0.671 (inactive) | -0.24 | -0.157 | -0.266 | -0.174 | 0.199 |
| C=CCC(OC(C)=O)[C@@H]1[C@@H](N(Cc2cccc3ccccc23)C(=O)c2ccc(-c3ccccc3)cc2)c2cc(OCCCO)ccc2N1C(=O)c1ccc2ccccc2c1 (stereo not given in full) | -0.165 | 0.233 | 0.299 | 0.66 | 0.906 | -0.0101 | 0.0927 | 0.389 | 0.0002 | 0.797 (inactive) | -0.0128 | 0.107 (inactive) | -0.815 (inactive) | 0.222 (inactive) | 0.0667 (inactive) | 0.486 | 0.0816 | -0.219 | -0.0217 | 0.711 |
| CC(C)C[C@@H]1NC(=O)[C@@H]2C[C@H](C(=O)NCc3ccc(F)cc3)[C@H](c3cccc(OCCO)c3)N2C1=O | 2.05 | 0.135 | 0.379 | -0.373 | 1.47 | 1.46 | 1.87 | 0.616 | -0.129 | -0.976 (inactive) | 1.9 | -0.119 (inactive) | -1.53 (inactive) | 0.826 (inactive) | -0.798 (inactive) | -0.443 | 0.286 | 0.265 | 1.3 | 1.75 |
